HT1080NT lethal = kills 2HG-producing HT-1080-NT fibrosarcoma cells. HT-1080-NT fibrosarcoma viability, CellTiter-Glo ATP luminescence, 48 h. Potency, µM (highest dose often 46.1 µM), inactives show at the highest dose activity, negative = less viability, usual class: cytotoxic. 360,000 tested, 1.6% active. AID 686970;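 further: NT is the 2HG producing partner of a matched IDH1 knockdown line; potency means the concentration at half of the fitted maximal effect; 0% = DMSO-treated cells and -100% = media-only wells without cells; nearly all actives have a fitted effect of over 55% in size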
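Luminescent CellTiter-Glo readout after 48 hours of compound exposure at 37 degrees C defined viability of HT-1080-NT cells. Activity was normalized to DMSO wells and cell-free media wells; concentration-response curves were fitted and assigned curve classes.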
Giardia kill = Giardia lamblia killing; activity change, % at 7.66 µM, hits read low; AID 540267; 340,000 tested, 0.15% active; Giardia lamblia trophozoite viability; in the data active means activity change below about -80%; inconclusive means between about -30% and that limit;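 further: parasites exposed to compound for two days anaerobically before the ATP read; on the % scale 0 is the no-effect control and ±100 the full control effect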
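Anaerobic 48 hrs incubation at 37 deg C of 100 trophozoites/well with test compounds; ATPLite 1-Step luminescence, 15-30 min RT, reports cellular ATP as viability.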
HepG2 tox = counter-screen for TGF-b inhibitors: cytotoxicity in HepG2 cells | Potency, µM (highest dose often 46.1 µM), without a hit: at the top dose activity change, negative = cytotoxicity, most hits filed as cytotoxic | 410,000 tested, 0.76% active | HepG2 CAGA-GFP viability, ATP luminescence, 18 h; further: potency means the concentration at half of the fitted maximal effect
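CellTiter-Glo luminescence gave cytotoxicity after 18 hours at 37 degrees C. The cells were HepG2 CAGA-GFP in 1% FBS DMEM, stimulated with 500 pg/mL TGF-beta after compound addition. %Activity was normalised to no-cell wells (complete cell-killing) and DMSO (no toxicity), and curves were fitted and classified.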
IL-1B inflam inh = inflammasome signaling inhibition, IL-1 beta readout; THP-1 LPS/ATP IL-1B secretion, AlphaLISA, 16 h; active compounds read low; 360,000 tested, 4.7% active; activity change, % at 57.5 µM; AID 743279; in the data active means activity change below about -50%; inconclusive means mostly about -30% to -49%; further: on the % scale 0 is the no-effect control and ±100 the full control effect
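Secreted IL-1B measured by AlphaLISA bead assay after 16 h compound exposure of THP-1 cells; compounds (final up to 57.5 uM) added 1 h before LPS (250 ng/mL) and ATP (1.25 mM) stimulation; lower signal means less secretion.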
HT1080 IDH1KD tx = HT-1080 IDH1 knockdown cell toxicity (counter line); HT-1080 IDH1 knockdown viability, ATP luminescence, 48 h; Potency, µM (series often up to 46.1 µM), for inactives: top-dose activity, negative = toxicity, most hits filed as cytotoxic; 360,000 tested, 2% active; AID 686971;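 further: potency means the concentration at half of the fitted maximal effect; 0% = DMSO wells and -100% = cell-free medium wells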
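% activity derives from luminescence (CellTiter-Glo), normalised to DMSO and no-cell wells. HT-1080-IDH1KD cells, 750/well, had 48 h compound exposure at 37 °C.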
TGFb inhibitor = blocks TGF-b signaling | Potency, µM (doses to about 46.1 µM), for the others: top-dose activity, negative = inhibition, most hits filed as inhibitors | AID 588855 | 410,000 tested, 1.2% active | HepG2 CAGA-GFP TGF-b/SMAD3 reporter, GFP fluorescence, 18 h; TGF-beta stimulated, 500 pg/mL final; further: potency means the concentration at half of the fitted maximal effect; on the % scale 0 is the no-effect control and ±100 the full control effect; nearly all actives have a fitted effect of over 65% in size
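Cell-based qHTS in HEPG2 carrying a CAGA-GFP Smad reporter; compounds added before 500 pg/mL final TGF-beta, 18 h incubation at 37 degrees C, GFP fluorescence quantified per cell by imaging cytometry.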
* = called active by the depositor; u = inconclusive; x = no result given; [ ] = dose if it differs, or a comment. The list is not random: actives were taken first. Their share in the collection is about 6.5%. Unless noted, the call rests on the fitted dose curve; in most records, active means well fitted curve in the direction sought with a large enough effect; inconclusive means small, poorly fitted or top-dose-only effect, or another doubt; inactive means no such curve, though single readings can be large; an effect the other way counts as inactive or inconclusive.

SMILES	HT1080NT lethal	Giardia kill	HepG2 tox	IL-1B inflam inh	HT1080 IDH1KD tx	TGFb inhibitor
CCCS(=O)(=O)c1c(S(=O)(=O)CCC)c2cc(CC)ccn2c1C(=O)c1ccc(OC)cc1	x	x	9%	x	x	-1%
Cc1ccccc1Cn1nnc2c1C(=O)c1ccccc1C2=O	-9%	u	-88%	0	23µM*	3.5µM*
COc1ccc(CCNC(=O)CSc2cccc3cccnc23)cc1OC	0%	-10	-10%	-98*	0%	-15%
COc1ccc(/C=C/C(=O)c2cc3cccc(OC)c3oc2=O)cc1	-18%	-24	-21%	-19	0%	18%
CN(C)/C=N/C(=S)Nc1ccccc1F	7%	4	-13%	10	6%	16%
Cc1nc2c(OCc3ccc(C(F)(F)F)cc3)cccn2c1N(C)Cc1cccs1	u	x	-101%	-84*	26µM*	u
CCOC(=O)CN1CCC(c2cc(-c3ccc(Cl)cc3)n[nH]2)CC1	0%	4	-63%	-3	19%	u
Nc1nonc1C(=O)NCCNCc1cc(Br)ccc1OCc1ccccc1F	-11%	-4	-59%	-56*	-14%	0%
Cc1ccc(CN2CCN(/N=C/C(Br)=C\c3ccccc3)CC2)cc1	-2%	1	-10%	x	-1%	u
CCCS(=O)(=O)NC(=O)C1(C)CCCN(C(=O)c2c(F)cccc2F)C1 (stereo not given)	16%	x	1%	-4	4%	-14%
CCOc1ccc(N/C(C)=C/C(=O)c2ccc3c(c2)OCCO3)cc1	21%	5	-5%	-77*	-14%	u
N#Cc1ncc(Cl)c2ccccc12	15%	-14	16µM*	-3	-1%	-16%
CCOc1nc(C)ccc1-c1noc(C)n1	15%	-12	-13%	-11	-8%	-1%
COc1cccc(/C=C/C(=O)c2ccc(C)c([N+](=O)[O-])c2)c1	u	-17	-39%	-83*	-24%	u
COc1ccc(F)cc1-c1cc(NC=O)c2ncc(-c3cccc(C(F)(F)F)c3)n2c1	u	x	13µM*	3	5.2µM*	u
CCc1c(-c2ccc(Cl)cc2)ncn1Cc1cccc(-c2ccccc2)c1	u	x	x	-18	u	x
CCCOc1cccn2c(N(C=O)Cc3ccc(OC)cc3)c(CC)nc12	1%	x	1%	9	2%	-24%
Clc1cccc(/C(Cc2nc3ccccc3[nH]2)=N\Nc2ccccc2)c1	u	0	-36%	-78*	u	u
C[C@H]1CN([C@@H](C)CO)C(=O)Cc2cc(NC(=O)C3CC3)ccc2O[C@H]1CN(C)Cc1ccc(Oc2ccccc2)cc1	u	12	-100%	-72*	-22%	u
O=C(Nc1ccccc1C(=O)O)c1ccc(Br)o1	-25%	-4	-19%	31	u	0%
CCN1C=CC(=C2C(=O)c3ccccc3C2=O)C=C1	10µM*	-94*	-81%	u	11µM*	-6%
O=C(c1noc2c1CCCC2)N1CCC(CO)(Cc2ccccc2Cl)CC1	-3%	24	-5%	-81*	-5%	-14%
CCOc1ccc2nc(N3CCCC(C(=O)NCCCN4CC(C)CC(C)C4)C3)sc2c1 (stereo not given)	16µM*	-13	-95%	-53*	u	u
O=Nc1c(O)n(Cc2ccc(Cl)cc2Cl)c2ccccc12	u	-2	5µM*	-58*	u	u
COCCc1nn2c(=O)cc(COC(=O)c3ccc(OC)c(OC)c3)nc2s1	x	x	-20%	x	x	-12%
SMILES	HT1080NT lethal	Giardia kill	HepG2 tox	IL-1B inflam inh	HT1080 IDH1KD tx	TGFb inhibitor
C1CN=C(NC23CC4CC(CC(C4)C2)C3)C1	-2%	-5	1%	33	-3%	2%
CCCCn1c(SCC(=O)Nc2cc(C)on2)nc2ccccc2c1=O	-12%	-9	4µM*	-3	0%	-54%
CN(CC(=O)Nc1ccccc1Cl)C(=O)COC(=O)c1ccc(Cl)nc1	0%	9	3%	9	3%	20%
CCN1CCN(Cc2c3ccccc3cc3ccccc23)CC1	-15%	5	-28%	-86*	-29%	6%
Cc1ccc(C(=O)C=CC=Cc2ccccc2)cc1	0%	x	-4%	u	-7%	-8%
Cc1ccc(C(=O)C(C(=O)/C=C/c2ccccc2)=C2SCCCS2)cc1	12µM*	4	-83%	-111*	10µM*	-20%
CCc1c(O)nc(SCC(=O)N(CC)CC)[nH]c1=O	7%	-2	-6%	24	9%	-1%
N=c1n(CCCOc2ccccc2Cl)c2ccccc2n1CC(N)=O	u	7	-188%	-102*	u	13µM*
Nc1ccc(CC(N)c2csc(Nc3cc(Oc4ccccc4)ncn3)n2)cc1 (stereo not given)	u	x	-27%	-85*	u	u
CCNC(=O)c1cc2c(c(-c3cccc(-c4cccc(C(=O)N(C)C)c4)c3)n1)[C@H](CCO)N(S(=O)C(C)(C)C)C2 (stereo not given in full)	1%	x	-18%	0	3%	-26%
Cc1ccc(OCc2cc(C(=O)NCC(C)(C)N3CCOCC3)no2)cc1C	-4%	9	-2%	-70*	-7%	0%
COc1ccc(/C=C2\CC/C(=C\c3ccc(OC)c(OC)c3)C2=O)cc1OC	u	-15	-53%	-6	u	4%
COc1ccccc1-c1cc(C(F)(F)F)nc(S(C)(=O)=O)n1	u	2	-116%	-109*	18µM*	u
O=C(Nc1cccc(F)c1)N(Cc1ccc(Cl)cc1)CC(O)C(F)(F)F (stereo not given)	21µM*	-10	-59%	-18	u	u
Cc1ccc(N2C(=O)C3C(C2=O)N2C(c4cccs4)C4C(=O)N(c5ccc(C)cc5)C(=O)C4N2C3c2cccs2)cc1 (stereo not given)	5%	39	0%	-6	6%	-2%
O=C(COc1ccc(Br)cc1Br)NN1C(=O)c2ccccc2C1=O	-1%	-11	24%	-19	0%	3%
CCCN(Cc1nnc(-c2ccccc2Cl)o1)C(=O)c1cc2ccccc2o1	-22%	7	-16%	-9	-12%	-14%
CC1CCC(C(C)C)C(OCC(O)CNC(C)c2ccccc2)C1 (stereo not given)	15µM*	1	-87%	-108*	u	u

From PubChem BioAssay
